Test results reported in PubChem BioAssay (NCI).
About 79,000 compounds went through this panel and 15% of them were active in at least one assay; those are over-represented in the sample as a whole. Calls of active or inactive are those of the source. Cut-off read from the data, not from the text of the source: active = growth inhibition above about 70%; inactive = the rest.

Legend:
[1] = NCI Yeast Anticancer Drug Screen. Data for the rad52 strain (AID 147);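 note: 0% = growth of vehicle-treated control cultures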; settings: S. cerevisiae rad52 mutant growth inhibition, hits give high values
Method in brief: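 Compounds are applied to a genetically defined yeast strain lacking normal DNA damage repair, and inhibition of growth is expressed relative to cultures given vehicle only.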

[2] = NCI Yeast Anticancer Drug Screen. Data for the wt1 strain (AID 149);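 note: 0% = growth of vehicle-treated wt1 cultures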; settings: S. cerevisiae wt1 strain (SPY 50644) growth inhibition, hits give high values
Method in brief: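 Yeast wt1 strain exposed to compounds; growth inhibition measured relative to vehicle-treated controls.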

[3] = NCI Yeast Anticancer Drug Screen. Data for the rad50EPP+ strain (AID 151);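 note: 0% = growth of vehicle-treated control cultures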; settings: S. cerevisiae rad50 mutant strain, hits give high values
Method in brief: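 Compounds were applied to the rad50EPP+ yeast strain, which bears a defined DNA repair alteration, and growth inhibition was determined relative to vehicle-treated cultures.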

[4] = NCI Yeast Anticancer Drug Screen. Data for the mgt1 strain (AID 153); settings: S. cerevisiae mgt1 mutant growth inhibition, hits give high values
Method in brief: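 Strain: mgt1 yeast, one of a set carrying defined DNA damage repair or cell cycle control alterations. Compound-treated growth compared with vehicle.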

[5] = NCI Yeast Anticancer Drug Screen. Data for the rad50 strain (AID 155);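 note: 0% = growth of vehicle-only cultures of the same strain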; settings: S. cerevisiae rad50 strain growth inhibition, hits give high values
Method in brief: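 Yeast carrying a defined DNA repair defect were exposed to test compounds, and growth was compared with vehicle-treated controls to give percent inhibition.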

[6] = NCI Yeast Anticancer Drug Screen. Data for the mec2-1 strain (AID 157); settings: S. cerevisiae mec2-1 strain, hits give high values
Method in brief: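 Strain: mec2-1 (DNA repair/cell cycle alteration). Compound exposure, then growth measured; inhibition expressed relative to vehicle.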

[7] = NCI Yeast Anticancer Drug Screen. Data for the rad14 strain (AID 159);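 note: 0% = growth of vehicle-treated control cultures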; settings: S. cerevisiae rad14 strain growth inhibition, hits give high values
Method in brief: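 Yeast cells carrying a defined DNA-repair defect were exposed to compounds, and growth inhibition was calculated relative to vehicle-treated control cultures.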

[8] = NCI Yeast Anticancer Drug Screen. Data for the sgs1 mgt1 strain (AID 161);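 note: 0% = growth of cultures given vehicle only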; settings: S. cerevisiae sgs1 mgt1 strain, hits give high values
Method in brief: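 Mutant yeast exposed to compound; growth scored against vehicle-only wells.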

[9] = NCI Yeast Anticancer Drug Screen. Data for the CLN2oe strain (AID 163);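 note: 0% = growth of vehicle-only control cultures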; settings: S. cerevisiae CLN2oe strain, hits give high values
Method in brief: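 Growth of a genetically modified yeast strain is measured after compound exposure and compared with cultures given vehicle alone.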

[10] = NCI Yeast Anticancer Drug Screen. Data for the cln2 rad14 strain (AID 165);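 note: 0% = growth equal to vehicle treated cultures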; settings: S. cerevisiae cln2 rad14 strain, hits give high values
Method in brief: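 Compounds are applied to the cln2 rad14 yeast strain, and growth is then compared with that of vehicle-treated cultures to give inhibition.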

[11] = NCI Yeast Anticancer Drug Screen. Data for the bub3 strain (AID 167); settings: S. cerevisiae bub3 mutant strain, hits give high values
Method in brief: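 Compounds were applied to a genetically altered yeast strain carrying a cell-cycle control defect. Growth inhibition was scored against vehicle-treated controls.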

[12] = NCI Yeast Anticancer Drug Screen. Data for the wt2 strain (AID 169);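 note: 0% = growth of vehicle-treated yeast cultures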; settings: S. cerevisiae wt2 strain growth inhibition, hits give high values
Method in brief: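 This strain belongs to a panel of yeast strains with defined genetic alterations in DNA damage repair or cell cycle control. Compounds are applied, and growth inhibition is measured against vehicle-treated cultures.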

[13] = NCI Yeast Anticancer Drug Screen. Data for the mlh1 strain (AID 171);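 note: 0% = growth of vehicle-treated control cultures of the same strain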; settings: S. cerevisiae mlh1 strain growth inhibition, hits give high values
Method in brief: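 Growth of the mutant yeast strain after compound exposure, expressed as inhibition relative to vehicle-only controls.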

[14] = NCI Yeast Anticancer Drug Screen. Data for the sgs1 strain (AID 173);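 note: 0% = growth of vehicle-only control cultures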; settings: S. cerevisiae sgs1 mutant, hits give high values
Method in brief: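 Growth of a yeast strain bearing a defined genetic alteration is measured after compound treatment. Inhibition is expressed relative to vehicle-only controls.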

[15] = NCI Yeast Anticancer Drug Screen. Data for the mlh1 rad18 strain (AID 175); settings: S. cerevisiae mlh1 rad18 strain growth inhibition, hits give high values
Method in brief: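 Read-out is yeast growth inhibition, calculated against vehicle-only controls. The compound was applied to a strain engineered with DNA damage repair alterations.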

[16] = NCI Yeast Anticancer Drug Screen. Data for the rad18 strain (AID 177); settings: S. cerevisiae rad18 mutant growth inhibition, hits give high values
Method in brief: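 Growth of the mutant yeast strain after compound exposure, normalised to vehicle-only cultures.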

[17] = at 5.0 µM (retest, dose inferred, filed as 0.5)
[18] = at 50.0 µM (retest, dose inferred, filed as 5.0)

Measured: growth inhibition

CCCC(O)C1CC(C(C)C)CCC1C (stereo not drawn)
inactive: [1]; at 1.2 µM 0% | [1]; at 3.7 µM 1% | [1]; at 11.0 µM 2% | [1]; at 33.0 µM 7% | [1]; at 100.0 µM 43% | [2]; at 1.2 µM -1% | [2]; at 3.7 µM 0% | [2]; at 11.0 µM -1% | [2]; at 33.0 µM 3% | [3]; at 1.2 µM -3% | [3]; at 3.7 µM -2% | [3]; at 11.0 µM 7% | [3]; at 33.0 µM 47% | [4]; at 1.2 µM -2% | [4]; at 3.7 µM 0% | [4]; at 11.0 µM -1% | [4]; at 33.0 µM 5% | [5]; at 1.2 µM 0% | [5]; at 3.7 µM -46% | [5]; [17] 0% | [5]; at 11.0 µM 25% | [5]; at 33.0 µM 6% | [5]; [18] 5% | [5]; at 50.0 µM 31.4% | [5]; at 100.0 µM 64% | [6]; at 1.2 µM 0% | [6]; at 3.7 µM 3% | [6]; [17] 0% | [6]; at 11.0 µM 5% | [6]; at 33.0 µM 9% | [6]; [18] 52% | [7]; at 1.2 µM -1% | [7]; at 3.7 µM 0% | [7]; at 11.0 µM 4% | [7]; at 33.0 µM 17% | [8]; [17] -11% | [8]; [18] 33% | [8]; at 50.0 µM 24.8% | [9]; at 1.2 µM -3% | [9]; at 3.7 µM -3% | [9]; at 11.0 µM 5% | [9]; at 33.0 µM 4% | [9]; at 100.0 µM 12% | [10]; [17] 4% | [10]; [18] 44% | [11]; at 1.2 µM -3% | [11]; at 3.7 µM -2% | [11]; [17] -2% | [11]; at 11.0 µM -3% | [11]; at 33.0 µM 1% | [11]; [18] 10% | [12]; at 1.2 µM -1% | [12]; at 3.7 µM 6% | [12]; at 11.0 µM 0% | [12]; at 33.0 µM 4% | [13]; at 1.2 µM -2% | [13]; at 3.7 µM 0% | [13]; at 11.0 µM 3% | [13]; at 33.0 µM 9% | [14]; at 1.2 µM -2% | [14]; at 3.7 µM -1% | [14]; at 11.0 µM 4% | [14]; at 33.0 µM 15% | [15]; [17] -1% | [15]; [18] 11% | [15]; at 50.0 µM 55.9% | [16]; at 1.2 µM 0% | [16]; at 3.7 µM 1% | [16]; at 11.0 µM 2% | [16]; at 33.0 µM 9%
active: [2]; at 100.0 µM 75% | [3]; at 100.0 µM 98% | [4]; at 100.0 µM 96% | [6]; at 50.0 µM 75.5% | [6]; at 100.0 µM 96% | [7]; at 100.0 µM 99% | [10]; at 50.0 µM 92% | [11]; at 50.0 µM 92.3% | [11]; at 100.0 µM 98% | [12]; at 100.0 µM 74% | [13]; at 100.0 µM 95% | [14]; at 100.0 µM 94% | [16]; at 100.0 µM 92%
